Shown are actives, neighbours in structure and some others; about 1.1% of the full set was active somewhere.
RPL19A TOR yeast: yeast TOR pathway RPL19A-GFP modulation | AID 2025 | percent response vs DMSO, % at 10 µM | 330,000 compounds, 0.3% hits | S. cerevisiae RPL19A-GFP strain, flow cytometry, 3 h; active compounds read low;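 active means percent response vs DMSO below 50%; inconclusive means fewer than 70 events counted for the yeast strain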;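 further: median channel GFP fluorescence of the barcoded RPL19A-GFP strain; ratio of sample median GFP to plate DMSO average so 100% = DMSO; lower means less RPL19A-GFP as with rapamycin TOR inhibition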
AGP1 TOR yeast: yeast TOR pathway AGP1-GFP modulation; S. cerevisiae AGP1-GFP multiplex flow cytometry, 3 h; GFP as percent of DMSO wells; GFP response vs DMSO, % at 10 µM; 320,000 compounds, 0.02% hits; AID 2066;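 active means GFP response relative to DMSO above a set limit, near screen average plus 3 SD, cut at about 150% in these data; inconclusive means fewer than 70 cells counted for the yeast strain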;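 further: median GFP channel fluorescence of the gated AGP1 strain per well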
LAP4 TOR yeast: alters LAP4-GFP fluorescence in TOR pathway yeast screen. 320,000 compounds, 0.34% hits. S. cerevisiae LAP4-GFP multiplex, flow cytometry GFP, 3 h; median GFP as percent of DMSO wells. GFP response vs DMSO, % at 10 µM;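 active means GFP response vs DMSO above a set limit, about the screen mean plus 3 SD, cut at about 150% in these data; inconclusive means under 70 cell events counted for the yeast strain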
VLA-4 inh: inhibition in a human VLA-4 binding assay; P13612; VLA-4 expressing cells, ligand binding flow cytometry; inhibition, % (about 7 µM as worked out from the volumes in the protocol); 330,000 compounds, 0.2% hits; AID 2557; in the data active means inhibition above about 50%
Target sequence (P13612 whole entry, looked up): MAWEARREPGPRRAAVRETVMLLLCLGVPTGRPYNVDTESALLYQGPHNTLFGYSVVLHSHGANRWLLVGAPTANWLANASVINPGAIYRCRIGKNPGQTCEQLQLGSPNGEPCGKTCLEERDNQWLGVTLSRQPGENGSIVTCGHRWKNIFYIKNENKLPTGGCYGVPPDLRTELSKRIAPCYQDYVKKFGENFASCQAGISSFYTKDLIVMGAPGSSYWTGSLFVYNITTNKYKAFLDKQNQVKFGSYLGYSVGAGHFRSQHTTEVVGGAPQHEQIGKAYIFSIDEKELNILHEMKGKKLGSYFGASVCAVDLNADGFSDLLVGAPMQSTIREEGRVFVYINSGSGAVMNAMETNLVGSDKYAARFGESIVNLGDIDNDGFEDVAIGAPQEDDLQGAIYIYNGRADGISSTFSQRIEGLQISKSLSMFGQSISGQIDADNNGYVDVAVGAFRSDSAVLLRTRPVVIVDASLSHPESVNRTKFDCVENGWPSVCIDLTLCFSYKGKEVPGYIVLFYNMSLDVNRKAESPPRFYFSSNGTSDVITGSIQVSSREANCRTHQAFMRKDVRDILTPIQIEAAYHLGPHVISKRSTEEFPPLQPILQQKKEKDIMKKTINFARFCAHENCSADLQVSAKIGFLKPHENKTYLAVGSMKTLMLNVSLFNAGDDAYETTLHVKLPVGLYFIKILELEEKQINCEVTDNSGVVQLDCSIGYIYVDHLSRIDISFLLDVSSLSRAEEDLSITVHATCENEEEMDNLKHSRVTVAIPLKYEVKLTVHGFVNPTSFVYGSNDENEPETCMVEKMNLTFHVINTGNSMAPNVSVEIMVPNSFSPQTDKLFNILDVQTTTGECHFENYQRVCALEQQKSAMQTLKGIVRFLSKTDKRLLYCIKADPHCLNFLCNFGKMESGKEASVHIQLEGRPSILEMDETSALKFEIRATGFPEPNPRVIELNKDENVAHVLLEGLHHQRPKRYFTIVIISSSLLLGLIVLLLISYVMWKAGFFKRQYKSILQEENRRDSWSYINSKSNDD
MEP2 TOR yeast: modulators of TOR pathway MEP2-GFP in S. cerevisiae | S. cerevisiae MEP2-GFP strain, flow cytometry GFP, 3 h; 100% = DMSO control level | GFP response vs DMSO, % at 10 µM | 330,000 compounds, 0.51% hits;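 active means GFP response versus DMSO above a set limit, roughly screen mean plus 3 SD, cut at about 180% in these data; inconclusive means fewer than 70 cells counted for a yeast strain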;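 further: median GFP fluorescence of the barcode-gated MEP2-GFP cells per well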
CIT2-GFP yeast: alters CIT2-GFP fluorescence in TOR pathway yeast screen | AID 2029 | 320,000 compounds, 0.065% hits | GFP response vs DMSO, % at 10 µM | S. cerevisiae CIT2-GFP strain, flow cytometry, 3 h; 100 means same as DMSO wells;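 active means GFP response relative to DMSO above a set limit, near the screen mean plus 3 SD, cut at about 150% in these data; inconclusive means Fewer than 70 cells measured for a yeast strain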;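 further: ratio of well median GFP fluorescence to mean of DMSO wells on the plate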
Starred values were filed as active, the others as inactive; u = inconclusive; x = no result shown; + = active, no number; [ ] = another dose, or the depositor's remark.

SMILES	RPL19A TOR yeast	AGP1 TOR yeast	LAP4 TOR yeast	VLA-4 inh	MEP2 TOR yeast	CIT2-GFP yeast
Cc1nn(C(C)C(=O)NCCc2ccco2)c(=O)c2nn(-c3ccccc3)c(C)c12 (configuration not stated)	102	103	108	0	112	102
CCOC(=O)c1cnc2c(-c3ccccc3)cnn2c1N	32*[may fluoresce violet]	x	114	0	529*[may fluoresce violet]	u
Cc1ccc2nc3c(cc(C(=O)NCc4ccco4)c(=N)n3C3CCCC3)c(=O)n2c1	26*[may fluoresce violet]	u	u	1	u	u
CCCC(=O)C1=C(O)C(C(=O)OC)C(C)(C)CC1=Nc1cccc2ccccc12 (configuration not stated)	69	x	91	5	177*[may fluoresce violet]	u
Cc1csc(N)n1	u	77	420*[may fluoresce red]	47	89	78
COC(=O)c1ccccc1-c1c2ccc(=N)cc-2oc2cc(N)ccc12	625	666*[may fluoresce green]	+[may fluoresce green]	x	+[may fluoresce green]	+[may fluoresce green]
Cc1ccc(-n2c(C)cc(/C=N/NC(=O)Cn3c4ccccc4c(=O)c4ccccc43)c2C)cc1	37*[may fluoresce violet]	20	78	1	244*[may fluoresce violet]	u
C[C@@H](NC(=O)/C(C#N)=C/c1ccc(O)c(O)c1)c1ccccc1	102	89	110	-4	94	86
COc1ccc(OC)c(S(=O)(=O)n2ccc(C)n2)c1	85	13	85	-13	259*[may fluoresce violet]	u
Cc1noc(C)c1COc1cccc(C(=O)OC(C)C#N)c1 (configuration not stated)	20*[may fluoresce violet]	35	99	0	307*[may fluoresce violet]	u
CN(C)c1ccc(N=Cc2nc(-c3ccccc3)oc2O)cc1	84	88	72	-4	84	93
Cc1ccc(-c2csc(NC(=O)c3ccc(F)cc3)c2C(=O)O)cc1	98	94	91	-5	85	93
O=C(c1ccc([N+](=O)[O-])cc1)N1CCCC1	97	97	93	10	96	91
COc1ccc(-n2c(SCC(=O)Nc3ccc(C(=O)O)cc3)nnc2-c2cccs2)cc1	96	108	101	5	116	104
CN(CCOc1ccc(Br)cc1)C(=O)CNC(=O)c1ccc2ccccc2c1	91	80	86	-5	87	65
CCN(CC)C(=O)CSc1nc2cc3c(cc2c(=O)n1CCCCCC(=O)NCc1ccc(OC)cc1)OCO3	104	111	106	-4	107	111
CC(=O)c1cccc(NC(=O)C(C)OC(=O)CCc2nc3ccccc3c(=O)[nH]2)c1 (configuration not stated)	96	98	101	7	106	98
CCN(CC)C(=O)c1ccc2c3c(cccc13)C(=O)N(CCc1ccc(OC)c(OC)c1)C2=O	104	98	119	6	177*	103
CCn1c(SCC(=O)N2CCOCC2)nc2oc3c(Cl)cc(Cl)cc3c(=O)c2c1=O	62	19	102	-23	186*[may fluoresce violet]	u
CCCC(=O)Nc1cccc(NC(=O)c2ccccc2Br)c1	34*[may fluoresce violet]	u	96	11	286*[may fluoresce violet]	u
NC(=S)N/N=C/c1ncc(C(F)(F)F)cc1Cl	90	102	104	11	84	79
Cc1cc(C(=O)CN2CCN(CC(=O)Nc3ccc(F)cc3)CC2)c(C)n1C1CC1	92	96	93	8	98	90
O=C(O)CC1NC(=S)N(c2ccccc2)C1=O (configuration not stated)	x	91	100	-3	94	95
O=c1[nH]ncc2c3ccccc3n(Cc3cccc(Cl)c3)c12	97	87	87	9	93	80
COc1cccc(C(=O)NN2CC(O)=C(c3nc(C)cs3)C2=N)c1	43*[may fluoresce violet]	u	74	7	189*[may fluoresce violet]	u
O=C(Nc1nccs1)C1CCCN1S(=O)(=O)c1ccc(F)cc1 (configuration not stated)	105	114	122	-14	132	172*
CCc1nccn1CCC(=O)NC1CC(C)(C)Cc2c1cnn2-c1cccc(F)c1 (configuration not stated)	105	104	103	10	105	104
COc1ccc(NC(=O)N(C)C[C@H]2Oc3ccc(NC(=O)NC4CCCCC4)cc3C(=O)N([C@H](C)CO)C[C@@H]2C)cc1	88	91	105	9	91	86
CCN(c1cc(C)cc(C)c1)S(=O)(=O)c1nnc(NC(=O)C(C)(C)C)s1	97	15	74	-3	647*[may fluoresce violet]	u
CC(=O)N1CCc2cc(S(=O)(=O)CCC(=O)NCCc3ccccc3)ccc21	28*[may fluoresce violet]	u	79	18	121	u
